PubChem BioAssay
Results filed as inconclusive are left out. Calls of active or inactive are those of the source.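 How the source made its calls, unless noted: active means viability at or below 30% in both replicate assays; inconclusive means viability at or below 30% in just one of the two assays; inactive means the rest.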

Tests used:
[1] = Her2 expression decrease, cell viability multiplex – SKBR3 breast tumor cells, AlphaScreen, ATP viability, primary screen (AID 461;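 active means Her2 level under about 52% in both replicate screens, with viability over 70% of control, limit read from the data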;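 on Her2 level: lower value means less Her2 protein in the cells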;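 on viability: percent of carrier control wells set as 100% viability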); conditions: SKBR3 Her2 protein level, 18-24 h, measured here: SKBR3 viability, ATP luminescence, at 10 µM
[2] = molecular target: Receptor tyrosine-protein kinase erbB-2 (Homo sapiens) (UniProt P04626); test: as above; conditions: 18-24 h, at 10 µM, stronger effect = lower value
[3] = reduced viability of SK-BR-3 breast cancer cells – cell-based, 24 h, human, pilot screen (AID 572;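 active means viability at or below 10% of carrier control in both of two separate runs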;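 further: compound exposure lasted between 18 and 24 h rather than exactly 24 h; 100% = carrier-treated control wells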); conditions: SK-BR-3 viability, CellTiter-Glo luminescence, at 10 µM, stronger effect = lower value
[4] = HUVEC growth inhibition – cell-based, human, primary screen (AID 575); conditions: HUVEC proliferation, CellTiter-Glo luminescence, 72 h; at 10 µM; stronger effect = lower value;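 further: 100% = median of untreated cell wells with 0.1% DMSO on each plate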
[5] = H69AR cell proliferation blockers – human, duplicate replicates, primary screen (AID 580;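 active means viability at or under a set limit in both replicates, limit being median viability minus 3 SD, cut at about 48% in these data, passing the limit was not always enough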;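 further: 100% = mean luminescence of untreated wells and 0% = no signal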); conditions: H69AR lung tumor cells viability, ATP luminescence, 72 h; at 10 µM; stronger effect = lower value
[6] = MRP1 drug-resistance reversers in H69AR cells – cell-based, doxorubicin co-treatment, pilot screen (AID 601;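 active means viability loss from added drug above about 55%, and viability with drug at most 40%, in both replicates, limit read from the data, passing the limit was not always enough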); conditions: CellTiter-Glo, 72 h, at 10 µM; for differential viability (reversal): stronger effect = higher value
[7] = yeast transport mutant growth inhibition pilot in 384-well plates, post-Golgi transport modulator project (AID 636; in the data active means inhibition above about 31%); conditions: absorbance 615 nm, about 18 h, stronger effect = higher value
[8] = growth suppression of yeast trafficking mutant, preliminary HTS, modulators of trafficking downstream of Golgi apparatus project, 1536-format plate, OD 615 nm (AID 637; in the data active means inhibition above about 30%); conditions: yeast transport mutant growth, absorbance 615 nm, 18 h; stronger effect = higher value
[9] = S. cerevisiae growth inhibition in permissive medium (OD615), pilot counter-assay for S. cerevisiae lifespan shortening project, permissive growth control (AID 705;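 active means growth inhibition above 25% in both replicates, a cutoff set 3 SD above the mean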); conditions: OD615, 24 h, at 10 µM, stronger effect = higher value
[10] = S. cerevisiae growth inhibition in restrictive medium, OD615, pilot screen, restrictive growth control, yeast lifespan reduction project (AID 706;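 active means growth inhibition above a set limit, 3 SD over mean compound inhibition, in both replicates, cut at about 43% in these data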;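 further: modified DeaD lifespan yeast strain shifted to restrictive glucose medium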); conditions: OD615, 48 h, at 10 µM, stronger effect = higher value
[11] = doxorubicin toxicity protection in MRP-1 cells – H69AR cells, CellTiter-Glo, duplicate, MRP-1 activator project, pilot screen (AID 807;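 active means viability increase at or above a cutoff of the median across tested compounds plus 3 SD, cut at about 8.5% in these data, passing the limit was not always enough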;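 further: compound pretreatment 18-22 h then 72 h combined with doxorubicin; 0% = doxorubicin alone and 100% = vehicle without doxorubicin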); conditions: H69AR viability with doxorubicin, CellTiter-Glo luminescence; at 10 µM; stronger effect = higher value
[12] = viability of HCT116 without oncogenic beta-catenin – human colon tumor cells, pilot screen (AID 823;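 active means cell viability at or below a set limit in both duplicate runs, the limit being the all-compound median minus 4 SD, cut at about 23% in these data, passing the limit was not always enough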;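 further: 0% = wells killed by 20 µM Hyamine and 100% = untreated DMSO cell wells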); conditions: HCT116 beta-catenin knockout viability, CellTiter-Glo, 60 h; at 10 µM; stronger effect = lower value
[13] = viability of PTEN-null HCT116 cells – cell-based, HCT116 clonal line, CellTiter-Glo, pilot screen (AID 824;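 active means viability at or below 27.92% in each of two runs, the all-compound median minus 4 SD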;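 further: 0% = 20 µM Hyamine control and 100% = vehicle cell control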); conditions: HCT116 PTEN-deleted viability, 60 h, at 10 µM, stronger effect = lower value
[14] = RAM pathway blockade in budding yeast – dse1pr::URA3 reporter, 5-FOA selection, pilot screen (AID 869;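 active means inhibition over a set limit, the all-compound mean plus 3 SD, in both replicate runs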;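 further: 0% = DMSO wells with no growth and 100% = 10 µM 1-NA-PP1 with full growth; RAM network block rescues cells from 5-FOA so hits raise OD615 growth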); conditions: S. cerevisiae dse1pr::URA3 5-FOA growth, OD615, 2 d; at 10 µM; stronger effect = higher value; strain carries analog-sensitive mutant Cbk1 kinase
[15] = RAM signaling pathway blockade in yeast – S. cerevisiae, Pdr1DBD-CYC8 efflux-inhibited sensitized strain, primary screen (AID 1298;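 active means RAM network inhibition above 8.4% in each of two replicates, 3 SD over the compound average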;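 further: 0% = DMSO untreated cells without growth and 100% = 10 µM 1-NA-PP1 full growth; higher means more yeast growth rescued from 5-FOA killing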); conditions: S. cerevisiae cbk1-as DSE1-URA3 strain, 5-FOA growth OD615, 2 d; at 50 µM; stronger effect = higher value
[16] = H69AR cells + 2 uM doxorubicin, measured here: viability with 2 uM doxorubicin, stronger effect = lower value
[17] = H69AR cells, compound alone cytotoxicity

Chain of Receptor tyrosine-protein kinase erbB-2 (Homo sapiens) (P04626 whole entry, looked up): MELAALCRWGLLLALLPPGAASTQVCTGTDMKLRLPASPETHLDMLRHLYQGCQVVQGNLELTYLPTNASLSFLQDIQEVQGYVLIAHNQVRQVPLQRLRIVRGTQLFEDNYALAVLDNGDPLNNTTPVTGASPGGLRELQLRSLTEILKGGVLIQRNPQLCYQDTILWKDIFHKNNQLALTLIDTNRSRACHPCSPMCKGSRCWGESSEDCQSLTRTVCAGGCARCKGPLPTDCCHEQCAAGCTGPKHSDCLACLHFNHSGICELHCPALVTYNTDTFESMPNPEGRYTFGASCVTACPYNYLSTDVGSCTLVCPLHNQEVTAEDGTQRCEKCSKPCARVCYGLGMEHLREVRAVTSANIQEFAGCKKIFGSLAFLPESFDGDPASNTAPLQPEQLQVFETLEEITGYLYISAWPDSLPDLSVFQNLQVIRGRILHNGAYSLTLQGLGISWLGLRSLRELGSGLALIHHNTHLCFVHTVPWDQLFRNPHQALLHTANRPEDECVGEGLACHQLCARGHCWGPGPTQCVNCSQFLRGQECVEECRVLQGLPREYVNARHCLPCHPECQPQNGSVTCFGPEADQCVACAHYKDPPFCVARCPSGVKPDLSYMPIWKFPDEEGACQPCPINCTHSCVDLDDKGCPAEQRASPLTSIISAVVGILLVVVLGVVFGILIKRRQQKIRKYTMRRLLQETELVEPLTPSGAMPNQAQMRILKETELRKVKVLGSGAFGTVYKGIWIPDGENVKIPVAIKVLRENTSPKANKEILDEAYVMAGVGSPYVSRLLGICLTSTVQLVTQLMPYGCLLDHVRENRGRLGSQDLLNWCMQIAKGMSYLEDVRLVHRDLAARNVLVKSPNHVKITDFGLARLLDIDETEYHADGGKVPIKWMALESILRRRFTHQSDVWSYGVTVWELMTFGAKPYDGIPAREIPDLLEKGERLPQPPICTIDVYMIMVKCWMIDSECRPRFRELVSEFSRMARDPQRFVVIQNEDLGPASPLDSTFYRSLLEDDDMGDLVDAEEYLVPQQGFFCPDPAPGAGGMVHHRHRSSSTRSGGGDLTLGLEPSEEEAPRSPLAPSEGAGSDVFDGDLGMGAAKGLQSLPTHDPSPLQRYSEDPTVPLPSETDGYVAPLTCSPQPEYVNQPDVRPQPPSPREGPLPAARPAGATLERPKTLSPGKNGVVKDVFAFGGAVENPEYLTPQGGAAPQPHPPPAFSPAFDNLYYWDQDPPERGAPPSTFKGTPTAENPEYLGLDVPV

COc1ccc(-c2nc3c(c(SCC(=O)N4CCOCC4)n2)COC(C)(C)C3)cc1
inactive: Her2 level [2] 113% | viability [3] 111% | viability [4] 85.5% | viability [5] 89.2% | differential viability (reversal) ([6]; H69AR cells + 2 uM doxorubicin) -2.95% | inhibition [7] -2% | inhibition [8] 13.8% | growth inhibition [9] 2.8% | growth inhibition [10] -4.27% | viability increase [11] -1.69% | viability [12] 101% | viability [13] 103% | inhibition [14] 0.94% | RAM network inhibition [15] 2.02%
89.2%: viability [6, 17]
111%: viability [1]
92.1%: viability [6, 16]

Cc1ccc(S(=O)(=O)Cc2ccc(C(=O)N3CCN(Cc4ccccc4)CC3)o2)cc1
85.8%: viability [6, 17]
86.5%: viability [1]
94.6%: viability [6, 16]
inactive: Her2 level [2] 80.5% | viability [3] 86.5% | viability [4] 106% | viability [5] 85.8% | differential viability (reversal) ([6]; H69AR cells + 2 uM doxorubicin) -8.85% | inhibition [7] -0.9% | inhibition [8] 3.5% | growth inhibition [9] 0.06% | growth inhibition [10] -3.51% | viability increase [11] -1.59% | viability [12] 97.3% | viability [13] 94.9% | inhibition [14] 1.59% | RAM network inhibition [15] 6.48%

CCCN1CCN(CCCNC(=O)Cn2ncc3c4ccccc4n(C)c3c2=O)CC1
96.8%: viability [6, 16]
102%: viability [6, 17]
inactive: Her2 level [2] 120% | viability [3] 99% | viability [4] 101% | viability [5] 102% | differential viability (reversal) ([6]; H69AR cells + 2 uM doxorubicin) 5.29% | inhibition [7] 0.9% | inhibition [8] 5.17% | growth inhibition [9] 4.22% | growth inhibition [10] -10.6% | viability increase [11] -1.73% | viability [12] 96.7% | viability [13] 95.8% | inhibition [14] 1.89% | RAM network inhibition [15] -0.33%
99%: viability [1]
